# The supplement of paper PMC6411743
# ± gives the standard deviation of the averaged measurements. Targets with the largest changes are over-represented here; the source holds about 5,400 in all.
# Compound: Nc1nc2c(ncn2[C@@H]2O[C@H](COP(=O)(O)OP(=O)(O)OP(=O)(O)O)[C@@H](O)[C@H]2O)c(=O)[nH]1 [guanosine triphosphate]
# Assay: NP40-soluble protein abundance relative to vehicle (solubility fold change) (ratio); higher = more soluble protein in presence of GTP
# Procedure, shortened: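 Values are fold changes against the detergent-processed vehicle, based on vsn-normalised intensities. Jurkat crude lysate was treated at eight concentrations from 0.1 to 10 mM (10 min at room temperature, then 3 min at 37 °C), solubilised with 0.8% NP40 and benzonase, ultracentrifuged and analysed by TMT-labelled LC-MS/MS over three independent experiments.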
# Chain of UniProt Q14444 (Q14444 whole entry): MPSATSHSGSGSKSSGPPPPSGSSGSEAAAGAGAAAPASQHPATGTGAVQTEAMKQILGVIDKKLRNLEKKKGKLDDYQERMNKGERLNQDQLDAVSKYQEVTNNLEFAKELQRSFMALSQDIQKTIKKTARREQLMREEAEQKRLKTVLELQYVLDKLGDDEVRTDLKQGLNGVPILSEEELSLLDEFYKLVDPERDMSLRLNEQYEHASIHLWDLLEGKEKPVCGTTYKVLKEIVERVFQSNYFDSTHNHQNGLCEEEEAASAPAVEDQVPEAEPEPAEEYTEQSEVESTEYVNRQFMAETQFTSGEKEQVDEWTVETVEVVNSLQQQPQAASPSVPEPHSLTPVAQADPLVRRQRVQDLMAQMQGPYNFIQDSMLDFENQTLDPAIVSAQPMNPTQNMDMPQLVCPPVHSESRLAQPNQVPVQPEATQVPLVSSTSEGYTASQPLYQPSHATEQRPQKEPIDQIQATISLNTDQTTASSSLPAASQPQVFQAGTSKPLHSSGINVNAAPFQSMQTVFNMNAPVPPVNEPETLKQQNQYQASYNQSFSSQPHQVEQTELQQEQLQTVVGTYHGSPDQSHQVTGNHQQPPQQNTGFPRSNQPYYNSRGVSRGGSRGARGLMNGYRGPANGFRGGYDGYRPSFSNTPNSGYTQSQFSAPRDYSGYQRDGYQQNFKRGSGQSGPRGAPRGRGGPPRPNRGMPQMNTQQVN
# Chain of UniProt Q8NC56 (Q8NC56 whole entry): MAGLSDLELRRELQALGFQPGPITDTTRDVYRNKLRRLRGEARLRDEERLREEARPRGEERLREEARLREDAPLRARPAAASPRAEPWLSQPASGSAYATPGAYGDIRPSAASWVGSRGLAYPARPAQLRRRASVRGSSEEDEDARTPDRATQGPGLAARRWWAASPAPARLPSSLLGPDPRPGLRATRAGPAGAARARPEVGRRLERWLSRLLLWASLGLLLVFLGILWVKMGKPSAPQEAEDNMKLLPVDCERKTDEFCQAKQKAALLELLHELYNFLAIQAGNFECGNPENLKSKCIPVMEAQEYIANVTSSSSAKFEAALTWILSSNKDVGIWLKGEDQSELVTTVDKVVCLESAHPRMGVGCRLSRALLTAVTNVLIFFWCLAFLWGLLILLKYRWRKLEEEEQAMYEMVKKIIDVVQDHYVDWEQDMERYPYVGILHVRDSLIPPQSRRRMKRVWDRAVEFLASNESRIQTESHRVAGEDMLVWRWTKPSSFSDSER
# Chain of UniProt Q00653 (Q00653 whole entry): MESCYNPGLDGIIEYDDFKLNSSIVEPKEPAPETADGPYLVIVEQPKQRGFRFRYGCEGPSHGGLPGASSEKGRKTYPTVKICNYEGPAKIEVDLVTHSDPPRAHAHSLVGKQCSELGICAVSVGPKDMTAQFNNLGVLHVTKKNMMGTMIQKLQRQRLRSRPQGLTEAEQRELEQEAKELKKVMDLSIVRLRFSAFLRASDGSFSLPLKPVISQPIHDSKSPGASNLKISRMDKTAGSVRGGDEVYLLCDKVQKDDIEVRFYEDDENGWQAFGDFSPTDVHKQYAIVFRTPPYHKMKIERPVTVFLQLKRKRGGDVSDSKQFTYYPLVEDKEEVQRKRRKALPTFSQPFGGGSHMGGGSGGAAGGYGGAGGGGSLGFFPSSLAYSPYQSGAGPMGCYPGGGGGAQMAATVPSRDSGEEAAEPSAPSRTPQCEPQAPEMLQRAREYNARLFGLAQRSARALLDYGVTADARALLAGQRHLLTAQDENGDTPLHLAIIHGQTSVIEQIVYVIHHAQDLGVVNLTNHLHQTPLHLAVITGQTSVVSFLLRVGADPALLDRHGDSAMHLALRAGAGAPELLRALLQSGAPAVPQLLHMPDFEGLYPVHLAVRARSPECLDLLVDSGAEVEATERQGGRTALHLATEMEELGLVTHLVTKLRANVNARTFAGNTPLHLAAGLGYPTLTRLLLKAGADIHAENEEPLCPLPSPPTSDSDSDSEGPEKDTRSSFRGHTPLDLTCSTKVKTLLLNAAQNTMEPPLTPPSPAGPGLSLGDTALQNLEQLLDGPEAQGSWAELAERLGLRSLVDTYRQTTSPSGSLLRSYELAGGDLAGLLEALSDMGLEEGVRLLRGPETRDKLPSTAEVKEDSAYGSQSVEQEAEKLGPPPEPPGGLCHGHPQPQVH
# Chain of UniProt Q6WKZ4 (Q6WKZ4 whole entry): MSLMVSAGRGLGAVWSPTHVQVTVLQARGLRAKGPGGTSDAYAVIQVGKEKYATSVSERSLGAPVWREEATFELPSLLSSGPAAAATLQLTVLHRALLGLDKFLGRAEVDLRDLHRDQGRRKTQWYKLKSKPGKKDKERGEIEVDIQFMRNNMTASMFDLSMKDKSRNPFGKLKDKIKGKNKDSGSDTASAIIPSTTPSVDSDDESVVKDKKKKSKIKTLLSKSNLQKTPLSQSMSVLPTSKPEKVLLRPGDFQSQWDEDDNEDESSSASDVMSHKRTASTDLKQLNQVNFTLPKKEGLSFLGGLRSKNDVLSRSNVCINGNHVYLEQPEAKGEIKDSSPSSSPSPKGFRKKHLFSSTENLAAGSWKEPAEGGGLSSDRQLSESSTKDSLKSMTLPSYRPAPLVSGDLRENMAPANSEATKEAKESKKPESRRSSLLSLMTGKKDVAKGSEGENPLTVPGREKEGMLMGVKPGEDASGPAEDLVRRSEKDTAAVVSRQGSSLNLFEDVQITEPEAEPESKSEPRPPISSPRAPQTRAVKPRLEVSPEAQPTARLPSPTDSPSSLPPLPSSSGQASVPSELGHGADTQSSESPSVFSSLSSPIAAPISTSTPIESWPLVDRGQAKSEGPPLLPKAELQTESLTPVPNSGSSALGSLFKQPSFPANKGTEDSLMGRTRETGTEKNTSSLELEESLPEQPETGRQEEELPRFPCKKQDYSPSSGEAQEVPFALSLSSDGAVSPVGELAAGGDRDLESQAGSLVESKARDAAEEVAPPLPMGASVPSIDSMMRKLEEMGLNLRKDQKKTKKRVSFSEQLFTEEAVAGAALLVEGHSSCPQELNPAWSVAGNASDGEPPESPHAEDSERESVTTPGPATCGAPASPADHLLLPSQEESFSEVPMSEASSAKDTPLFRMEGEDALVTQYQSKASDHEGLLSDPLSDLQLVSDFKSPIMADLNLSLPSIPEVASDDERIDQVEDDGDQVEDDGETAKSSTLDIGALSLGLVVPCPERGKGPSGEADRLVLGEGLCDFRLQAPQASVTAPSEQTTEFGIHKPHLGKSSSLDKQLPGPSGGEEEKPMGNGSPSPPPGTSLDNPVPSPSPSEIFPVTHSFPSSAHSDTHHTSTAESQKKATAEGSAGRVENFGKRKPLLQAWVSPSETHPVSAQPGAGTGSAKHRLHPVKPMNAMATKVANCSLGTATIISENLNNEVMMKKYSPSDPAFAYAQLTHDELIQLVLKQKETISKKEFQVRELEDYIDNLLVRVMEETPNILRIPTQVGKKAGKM
# Chain of UniProt Q7L5D6 (Q7L5D6 whole entry): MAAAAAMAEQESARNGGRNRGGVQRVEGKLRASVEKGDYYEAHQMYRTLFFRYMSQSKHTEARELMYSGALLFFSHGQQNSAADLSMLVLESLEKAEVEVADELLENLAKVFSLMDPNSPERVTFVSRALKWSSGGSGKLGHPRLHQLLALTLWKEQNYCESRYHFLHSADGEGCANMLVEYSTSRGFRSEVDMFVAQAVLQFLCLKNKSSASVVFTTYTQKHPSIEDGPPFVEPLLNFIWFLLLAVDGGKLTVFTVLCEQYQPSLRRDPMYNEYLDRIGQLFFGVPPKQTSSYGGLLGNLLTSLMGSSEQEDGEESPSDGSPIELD
# Chain of UniProt Q5JTZ9 (Q5JTZ9 whole entry): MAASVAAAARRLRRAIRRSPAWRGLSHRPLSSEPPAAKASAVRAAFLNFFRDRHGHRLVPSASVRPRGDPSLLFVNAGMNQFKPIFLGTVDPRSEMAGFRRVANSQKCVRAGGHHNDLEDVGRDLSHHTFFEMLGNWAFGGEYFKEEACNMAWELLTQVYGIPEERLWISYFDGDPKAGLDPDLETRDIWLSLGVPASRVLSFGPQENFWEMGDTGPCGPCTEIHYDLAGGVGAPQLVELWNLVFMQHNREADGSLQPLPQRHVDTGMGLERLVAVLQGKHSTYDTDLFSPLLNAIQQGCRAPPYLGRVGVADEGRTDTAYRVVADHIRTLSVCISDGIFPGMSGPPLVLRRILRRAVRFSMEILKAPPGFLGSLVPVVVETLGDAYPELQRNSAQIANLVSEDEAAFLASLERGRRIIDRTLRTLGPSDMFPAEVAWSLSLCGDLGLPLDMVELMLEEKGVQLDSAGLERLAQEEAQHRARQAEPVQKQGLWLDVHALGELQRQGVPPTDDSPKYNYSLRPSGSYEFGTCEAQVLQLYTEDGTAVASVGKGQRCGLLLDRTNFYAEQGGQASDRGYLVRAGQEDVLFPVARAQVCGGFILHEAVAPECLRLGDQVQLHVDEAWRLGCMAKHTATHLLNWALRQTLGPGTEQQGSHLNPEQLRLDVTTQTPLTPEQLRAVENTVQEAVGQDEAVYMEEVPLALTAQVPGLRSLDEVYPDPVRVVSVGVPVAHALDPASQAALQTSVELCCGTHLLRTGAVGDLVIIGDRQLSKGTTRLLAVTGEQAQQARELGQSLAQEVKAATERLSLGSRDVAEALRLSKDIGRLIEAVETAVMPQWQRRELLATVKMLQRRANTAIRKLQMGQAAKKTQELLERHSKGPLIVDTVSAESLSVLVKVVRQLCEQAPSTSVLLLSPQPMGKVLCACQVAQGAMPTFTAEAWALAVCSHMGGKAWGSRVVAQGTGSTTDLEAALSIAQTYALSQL
# Chain of UniProt P80217 (P80217 whole entry): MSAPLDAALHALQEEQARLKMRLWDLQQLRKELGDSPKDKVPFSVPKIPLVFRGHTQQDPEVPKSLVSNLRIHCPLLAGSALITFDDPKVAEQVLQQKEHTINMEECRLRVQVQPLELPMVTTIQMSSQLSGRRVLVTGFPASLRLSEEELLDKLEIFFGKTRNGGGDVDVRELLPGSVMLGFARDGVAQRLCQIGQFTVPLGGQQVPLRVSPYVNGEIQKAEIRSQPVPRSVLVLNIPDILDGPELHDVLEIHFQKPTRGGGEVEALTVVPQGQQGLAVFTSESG
Target,NP40-soluble protein abundance (concentration: 0.1mM),NP40-soluble protein abundance (concentration: 0.5mM),NP40-soluble protein abundance (concentration: 1mM),NP40-soluble protein abundance (concentration: 2mM),NP40-soluble protein abundance (concentration: 4mM),NP40-soluble protein abundance (concentration: 6mM),NP40-soluble protein abundance (concentration: 8mM),NP40-soluble protein abundance (concentration: 10mM)
Q5QPL9|Q9UKM9-2|Q9UKM9 (UniProt Q9UKM9),0.927 ± 0.04,1 ± 0.025,1.07 ± 0.14,1.07 ± 0.2,1.07 ± 0.28,1.05 ± 0.25,1.01 ± 0.24,0.949 ± 0.23
THOC7 (UniProt Q6I9Y2),0.999 ± 0.13,1.15 ± 0.095,1.6 ± 0.23,1.92 ± 0.32,2.31 ± 0.58,2.51 ± 0.63,2.43 ± 0.56,2.78 ± 0.98
UniProt P63151|E5RJV1,0.983 ± 0.037,1.02 ± 0.071,0.934 ± 0.068,0.931 ± 0.083,0.955 ± 0.079,0.887 ± 0.071,0.92 ± 0.016,0.8766 ± 0.0055
UniProt Q00653|Q00653-4,0.995 ± 0.032,0.997 ± 0.021,0.959 ± 0.013,0.955 ± 0.037,0.96 ± 0.048,0.931 ± 0.016,0.966 ± 0.04,0.94 ± 0.045
TRAPPC6B (UniProt Q86SZ2),1.06 ± 0.015,0.988 ± 0.077,0.954 ± 0.058,0.997 ± 0.092,0.999 ± 0.049,0.963 ± 0.088,0.885 ± 0.017,0.958 ± 0.065
SLC25A24 (UniProt Q6NUK1),0.934 ± 0.055,0.93 ± 0.033,0.857 ± 0.039,0.854 ± 0.014,0.837 ± 0.026,0.845 ± 0.024,0.809 ± 0.061,0.817 ± 0.057
PSMD2 (UniProt Q13200),1.03 ± 0.077,1.1 ± 0.11,1.01 ± 0.13,1.08 ± 0.19,1.06 ± 0.17,1.08 ± 0.2,1.04 ± 0.16,1 ± 0.15
LEMD2 (UniProt Q8NC56),1.09 ± 0.04,1.22 ± 0.11,1.32 ± 0.076,1.34 ± 0.15,1.34 ± 0.088,1.42 ± 0.11,1.48 ± 0.14,1.49 ± 0.21
UniProt Q6WKZ4|Q6WKZ4-3,1.02 ± 0.049,0.951 ± 0.044,0.946 ± 0.05,0.921 ± 0.056,0.933 ± 0.058,0.901 ± 0.022,0.943 ± 0.057,0.89 ± 0.038
P86790|P86791 (UniProt P86791+P86790),1.06 ± 0.015,1.06 ± 0.072,1.03 ± 0.063,0.99 ± 0.038,1.01 ± 0.068,0.948 ± 0.038,0.943 ± 0.029,0.924 ± 0.0097
UniProt Q7Z2T5,1.05 ± 0.05,1.09 ± 0.014,1.08 ± 0.035,1.21 ± 0.059,1.32 ± 0.072,1.42 ± 0.08,1.44 ± 0.059,1.57 ± 0.024
UniProt Q12789|Q12789-3,1.08 ± 0.051,1.08 ± 0.093,1.1 ± 0.1,1.13 ± 0.09,1.13 ± 0.1,1.1 ± 0.077,1.1 ± 0.11,1.1 ± 0.11
CCDC25 (UniProt Q86WR0),0.954 ± 0.079,0.939 ± 0.057,0.892 ± 0.051,0.842 ± 0.071,0.855 ± 0.1,0.842 ± 0.084,0.876 ± 0.059,0.863 ± 0.068
FAM160B1 (UniProt Q5W0V3),1.03 ± 0.037,1.03 ± 0.027,0.964 ± 0.029,0.959 ± 0.02,0.9389 ± 0.0083,0.922 ± 0.0022,0.91 ± 0.033,0.894 ± 0.051
AARS2 (UniProt Q5JTZ9),1.13 ± 0.043,1.02 ± 0.046,0.989 ± 0.052,0.998 ± 0.059,0.98 ± 0.06,0.948 ± 0.04,0.925 ± 0.03,0.925 ± 0.045
SMC5 (UniProt Q8IY18),1.026 ± 0.0089,1.06 ± 0.036,1.03 ± 0.025,1.02 ± 0.03,1.009 ± 0.0054,1.04 ± 0.019,1.05 ± 0.031,1.03 ± 0.021
UniProt Q7Z7K6|Q7Z7K6-3,1.09 ± 0.035,1.08 ± 0.071,1.16 ± 0.013,1.37 ± 0.071,1.69 ± 0.2,2.01 ± 0.27,2.24 ± 0.32,3.21 ± 0.43
TWF2 (UniProt Q6IBS0),1.02 ± 0.035,1.09 ± 0.049,1.02 ± 0.017,1.02 ± 0.055,1.03 ± 0.08,1.01 ± 0.013,0.95 ± 0.032,0.951 ± 0.012
UniProt P63092-2|P63092-3|P63092|P63092-4,0.973 ± 0.013,0.9607 ± 0.0034,0.922 ± 0.025,0.91 ± 0.024,0.882 ± 0.043,0.882 ± 0.038,0.873 ± 0.026,0.847 ± 0.031
ZC3H13 (UniProt Q5T200),1.01 ± 0.055,1.02 ± 0.063,1.07 ± 0.054,1.08 ± 0.063,1.12 ± 0.059,1.12 ± 0.055,1.24 ± 0.099,1.18 ± 0.1
FKBP3 (UniProt Q00688),0.911 ± 0.048,0.906 ± 0.066,0.943 ± 0.073,0.906 ± 0.081,0.902 ± 0.081,0.905 ± 0.082,0.925 ± 0.077,0.943 ± 0.09
DDX51 (UniProt Q8N8A6),1.07 ± 0.15,1.11 ± 0.05,1.2 ± 0.08,1.35 ± 0.09,1.64 ± 0.085,1.86 ± 0.21,2.05 ± 0.24,2.1 ± 0.15
P62158 (UniProt P0DP23),0.715 ± 0.11,0.763 ± 0.14,0.991 ± 0.17,1.12 ± 0.19,1.09 ± 0.21,1.15 ± 0.24,0.939 ± 0.14,1.14 ± 0.11
UniProt Q10567|Q10567-2|Q10567-3,0.918 ± 0.056,0.927 ± 0.032,0.956 ± 0.054,0.943 ± 0.044,0.954 ± 0.04,0.919 ± 0.051,0.921 ± 0.05,0.924 ± 0.054
UniProt P80217|P80217-2,0.97 ± 0.043,1.01 ± 0.063,0.926 ± 0.044,0.902 ± 0.076,0.877 ± 0.059,0.911 ± 0.067,0.934 ± 0.052,0.938 ± 0.051
UniProt Q8WUQ7|Q8WUQ7-2,0.975 ± 0.11,1.02 ± 0.12,0.967 ± 0.13,1.02 ± 0.14,1.09 ± 0.13,1.12 ± 0.095,1.12 ± 0.03,1.19 ± 0.11
UniProt Q14444|Q14444-2,0.95 ± 0.057,0.994 ± 0.098,1.06 ± 0.07,1.01 ± 0.14,1.02 ± 0.088,1.11 ± 0.1,1.16 ± 0.057,1.13 ± 0.11
METTL3 (UniProt Q86U44),0.967 ± 0.058,1.01 ± 0.061,0.969 ± 0.062,0.948 ± 0.076,0.911 ± 0.06,0.932 ± 0.058,0.92 ± 0.085,0.931 ± 0.063
UniProt Q7L5D6|Q7L5D6-2,1.03 ± 0.056,0.98 ± 0.091,0.94 ± 0.047,0.975 ± 0.11,0.963 ± 0.12,0.986 ± 0.1,0.868 ± 0.053,0.887 ± 0.12
DDX1 (UniProt Q92499),1.02 ± 0.024,1.02 ± 0.066,0.941 ± 0.027,0.971 ± 0.072,0.997 ± 0.059,0.993 ± 0.063,0.971 ± 0.013,0.961 ± 0.038
